# AID923 = qHTS Assay for Allosteric/Competitive Inhibitors of Caspase-1: Spectroscopic Profiling in AFC Spectral Region; AID 923, 2007; Potency, µM (series often up to 57.5 µM), for the others: at the top dose fluorescence increase, hits mostly activators; hit rate 1.1% among 75,000; compound fluorescence, AFC spectral region (405/520 nm); note: potency is the fitted concentration of half-maximal effect; 0% is about no effect
#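 Compound autofluorescence profiled at 405 nm ex/520 nm em during kinetic caspase 1 run (50 nM enzyme, 5 uM Ac-WEHD-AFC, HEPES pH 7.5, 10 mM DTT). Titration up to 57 uM; baseline from regression intercept, normalized to AFC standard curve.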
# 4MU fluor = 4-MU region autofluorescence | max dye-equivalent concentration, M | hit rate 11% among 59,000 | compound autofluorescence, 340/450 nm, 4-MU equivalents; stronger effect = higher value; in the data active = max dye-equivalent concentration above about 10 nM; inconclusive = mostly about 1.1 nM to 9.6 nM
#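 Compounds in 100 mM Tris, pH 8.0, incubated 15 min at room temperature, then fluorescence read at 340 nm excitation/450 nm emission. Signal converted to 4-MU dye-equivalent concentration using an on-plate six-point 4-MU standard curve.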
# A350 autofl = compound fluoresces in the Alexa 350 spectral region. Compound autofluorescence, 340/450 nm, Alexa 350 dye-equivalents; stronger effect = higher value. max dye-equivalent concentration, M. hit rate 11% among 59,000. AID 590; in the data active = max dye-equivalent concentration above about 10 nM; inconclusive = mostly about 1.1 nM to 9.6 nM
# GBA activity = modulators of human glucocerebrosidase; P04062; purified enzyme, resorufin glucoside fluorescence (screen aimed at inhibitors), 20 min; Potency, µM; hit rate 1.1% among 48,000; in the data active = potency below about 15 µM; inconclusive = mostly about 16 µM to 33 µM;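 note: potency is the fitted concentration of half-maximal effect; the screen sought inhibitors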
#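 Wild-type enzyme at 0.2 nM final in 50mM citric acid/KH2PO4, 10mM sodium taurocholate, 0.01% tween-20, pH 5.9, with resorufin beta-D-glucopyranoside at 30 uM final. Compounds titrated, 20 min at RT, red fluorescence read; AC50 from titration.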
# HSD17B inhib = blocks hydroxysteroid 17-beta dehydrogenase activity. recombinant HSD17B10, NADH fluorescence kinetic. Potency, µM (titrated, usually from 57.1 µM), for inactives: top-dose activity change, negative = inhibition, usual class: inhibitors. hit rate 7.6% among 75,000. AID 893;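 note: the protocol describes HADH2 (HSD17B10) and not the HSD17B4 of the title; potency is the fitted concentration of half-maximal effect; % is set by controls: 0 for no effect and ±100 for the full control effect; nearly all actives have a fitted effect of over 70% in size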
#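 Activity followed as NADH fluorescence increase (ex 360, em 450 nm) every 30 seconds for 4 min, using final 90 uM beta-hydroxybutyryl CoA and 1 mM NAD+. Recombinant His-tagged enzyme, 20 nM, pH 9.0 Tris buffer, 15 min compound preincubation.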
# HADH2 inhib = blocks human hydroxyacyl-CoA dehydrogenase type II; Potency, µM (top dose mostly 57.1 µM), for the others: at the highest dose activity change, negative = inhibition, usual class: inhibitors; hit rate 3.4% among 73,000; Q99714; recombinant HADH2, NADH fluorescence, beta-hydroxybutyryl-CoA; note: potency is the fitted concentration of half-maximal effect; % is set by controls: 0 for no effect and ±100 for the full control effect; nearly all actives have a fitted effect of over 60% in size
# Target sequence (Q99714 whole entry, looked up, one chain of several): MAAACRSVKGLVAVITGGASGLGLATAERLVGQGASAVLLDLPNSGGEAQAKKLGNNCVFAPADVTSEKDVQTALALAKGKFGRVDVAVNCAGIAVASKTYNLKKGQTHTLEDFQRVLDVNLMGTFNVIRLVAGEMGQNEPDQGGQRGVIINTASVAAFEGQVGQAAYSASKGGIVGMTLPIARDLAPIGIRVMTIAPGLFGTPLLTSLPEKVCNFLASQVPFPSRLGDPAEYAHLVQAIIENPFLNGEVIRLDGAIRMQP
#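 E. coli-expressed His-tagged HADH2 tested at 20 nM in alkaline Tris buffer (pH 9.0); oxidation of 90 uM beta-hydroxybutyryl-CoA with 1 mM NAD+ tracked fluorimetrically for 4 min.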
# Starred values were filed as active, the others as inactive; i = inactive; ? = inconclusive; nt = not tested or not shown; ! = not active in a repeat; [ ] = another dose, or the depositor's remark. Most compounds without a hit are left out; they make up all but 13% or so of the library. Unless noted, calls come from the whole dose curve; as a rule, active = well fitted curve in the direction sought with a large enough effect; inconclusive = small, poorly fitted or top-dose-only effect, or another doubt; inactive = no such curve, though single readings can be large; an effect the other way counts as inactive or inconclusive.
SMILES,AID923,4MU fluor,A350 autofl,GBA activity,HSD17B inhib,HADH2 inhib
Cn1cc(-c2nc3cnc(N4CCOCC4)nc3n(CCC#N)c2=O)c2ccccc21,18%,i,i,nt,7%,-5%
Cc1cnc(CNc2nc(-c3cccc(NS(C)(=O)=O)c3)nc3ccccc23)cn1,1%,i,i,nt,10%,2%
COc1ccc(CNC(=O)CN(CC2CCCO2)C(=O)CNS(=O)(=O)c2ccc(C)cc2)cc1 (stereo not given),1%,1.2e-08M*,1.2e-08M*,>77,18%,0%
CCOc1ccc(N2C(=O)CC(N3CCN(c4ccccc4F)CC3)C2=O)cc1 (stereo not given),6%,5e-07M*,5.4e-07M*,>77,10µM*,?
O=C(O)[C@H]1[C@H](C(=O)O)[C@H](C(=O)O)C[C@@H]1C(=O)O,2%[11.5 µM],i,i,nt,-7%[11.4 µM],6%[11.4 µM]
COC(=O)c1ccc2c(c1)C(=O)N(C1CCCCC1)C2=O,-3%,i,i,>77,8%,8%
Cn1c(N2CCOCC2)nc(-c2ccccc2)c1-c1ccccc1,-2%,?,?,8.6*,32µM*,25µM*
CCCn1c(=O)c(C)cn2nc(N)nc12,-3%,nt,nt,nt,25µM*,-83%
O=c1cc(CF)[nH]c(=S)[nH]1,1%[11.5 µM],i,i,nt,2%[11.4 µM],5%[11.4 µM]
Cn1c(=O)c2c(nc(NCc3ccc4c(c3)OCO4)n2C)n(C)c1=O,-2%,i,i,>77,-5%,-15%
Fc1ccc(CNc2nc(-c3ccco3)cc(C(F)(F)F)n2)cc1,2%,2.8e-08M*,2.4e-08M*,>77,25µM*,?
CN(Cc1ccco1)c1cc(-c2ccccc2Cl)ncn1,1%,i,i,nt,-26%,13%
CCc1cc2c(nc1CC)CCN(CC/C(C)=N/O[C@@H](C)c1cn([C@@H]3COC[C@@H]3O)nn1)C2,0%[11.5 µM],nt,nt,nt,3%[11.4 µM],-2%[11.4 µM]
OCC1OC([S-])[C@H](O)C(O)C1O.[Au+] (stereo not given in full),-7%,nt,nt,nt,3.2µM*,nt
O=C(c1cc(-c2ccccc2)nc2ccccc12)N1CCOCC1,4%,nt,nt,nt,-3%,1%
Cc1cccc(N2C(=O)C3C4C=CC(C4)C3C2=O)c1 (stereo not given),0%,?,?,>77,7%,-3%
COc1cc(OC)c2c(c1)OC(c1ccccc1)CC2=O (stereo not given),-1%,nt,nt,nt,32µM*,nt
c1ccc2nc(C3=NCCN3)ccc2c1,-3%,i,i,nt,3%,-2%
CCN(c1cccc(C)c1)S(=O)(=O)c1ccc2[nH]c(=O)c(=O)[nH]c2c1,0%,i,i,7.4*,25µM*,?
Cc1cc(=O)oc(C)c1C(=O)NCC(C)NC(=O)c1c(C)cc(=O)oc1C (stereo not given),nt,i,i,nt,nt,nt
Cc1ccc2c(CC(=O)NCC3COc4ccccc4O3)coc2c1 (stereo not given),1%,3e-08M*,?,>77,2%,5%
CCOc1nc(C)ccc1-c1noc(-c2ccccn2)n1,1%,6.3e-08M*,6.2e-08M*,nt,25µM*,25µM*
C=CCCC,1%,nt,nt,nt,-5%,1%
CCNc1nc(CC)nc2c1oc1ccccc12,0%,2.1e-08M*,4.5e-08M*,>77,5%,5%
COc1ccc(C2(O)CC3CCC(C2)N3c2nc(C)cc(C)c2C#N)cc1 (stereo not given),1%,6.5e-08M*,6.5e-08M*,>77,25µM*,-2%
SMILES,AID923,4MU fluor,A350 autofl,GBA activity,HSD17B inhib,HADH2 inhib
COc1ccc2c(c1)Sc1ccccc1N2CCN(C)C,0%,i,i,?,-19%,11%
CCc1ccc2[nH]c(=O)c(CN(CCN(CC)CC)C(=O)Nc3ccccc3OC)cc2c1,-1%,i,?,>77,2%,35%
O=C(NCC12CC3CC(CC(C3)C1)C2)c1nn2c(c1Cl)NC(c1ccco1)CC2C(F)(F)F (stereo not given),2%,i,i,14*,6%,10%
COc1nc(-c2ccccc2)ccc1-c1noc(-c2ccccc2)n1,-1%,i,i,>77,-4%,2%
COC(=O)C1=C(C)N(Cc2ccccc2)C2=C(C(C)=O)C[C@@](O)(C(=O)OC)C(=O)N2C1c1ccccc1 (stereo not given in full),0%[11.5 µM],nt,nt,nt,2%[11.4 µM],-9%[11.4 µM]
COC(=O)c1ccc(N2C(=O)c3ccc(OC)c(OC)c3C2=O)cc1,1%,5.7e-08M*,3.8e-08M*,>77,?,-66%
COc1ccc(-c2ccc(-c3noc(-c4ccccc4)n3)c(OC)n2)cc1,4%,9.1e-08M*,1.2e-07M*,5*,10µM*,?
CS(=O)(=O)N1CCC2(CCCN(Cc3ccccc3)C2)CC1,1%,?,?,nt,6%,0%
CCNC(=O)CCC(N)C(=O)O (stereo not given),0%,nt,nt,nt,-10%,nt
CC(=O)c1ccc(N2CCN(C(=O)c3cc(-c4ccc5c(c4)OCO5)nc4ccccc34)CC2)cc1,6%,4.9e-08M*,4.1e-08M*,>77,?,?
COc1ccc(C)cc1-n1nnnc1SCc1csc(C)n1,-1%,i,i,>77,1%,0%

# Compound activity deposited in PubChem by National Center for Advancing Translational Sciences (NCATS).
